Here are results for 64 compounds from PubChem BioAssay AID430 (Sanford-Burnham Center for Chemical Genomics, 2006).

The structures appear in SMILES notation. Hit rate of the full screen: of about 63,000 compounds, about 1,100 (1.7%) were called active. The sample as a whole holds a higher share of actives than the screen did. Entries with a potency or affinity are not part of this list. A number with no mark means an inactive call. Cut-off read from the data, not from the text of the source: active = cytotoxicity above about 50%; inactive = the rest.

The nature of the test: cytotoxicity in HPDE-C7 cells, cell-based, fluorescence, HTS (AID 430).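 Note: cells exposed to compound for 48 hours before viability readout; 0% = vehicle and 100% = reference cytotoxic drug.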 The following applies: HPDE-C7 pancreatic duct cells viability, at 10 µM, stronger effect = higher value.
Consider `COc1cc(C2c3c(n[nH]c3C)C(=O)N2c2ccc(Br)cc2)ccc1O` (centres undefined), for which the cytotoxicity was 27.9%.

As to `O=C(CN1C(=O)CSc2ccccc21)NCCC1=CCCCC1`, the cytotoxicity is -11%.

Turning to `c1nc(N2CCN(Cc3ccc4c(c3)OCO4)CC2)c2[nH]cnc2n1`, the cytotoxicity is -4%.

In the case of `CC(C)c1nnc(NC(=O)CCC(=O)Nc2ccc(F)cc2)s1`, the cytotoxicity is 6.6%.

Turning to `COC(=O)c1oc2ccc(Br)cc2c1-n1cccc1`, the cytotoxicity was 1.1%.

With `COc1cc(-c2nnc(COc3ccc4ccccc4c3)o2)cc(OC)c1OC`, the cytotoxicity is 34.6%.

For the compound `Cc1cc(C)c2c(CN3CCN(Cc4ccc5c(c4)OCO5)CC3)cc(=O)oc2c1C`, the cytotoxicity was 44.1%.

As for `O=C(O)c1ccccc1C(=O)N1CCN(c2cccc(Cl)c2)CC1`, the cytotoxicity is 6.7%.

Consider `CCOC(=O)c1sc2c(c1C)c(=O)c(C(=O)OCC)cn2CC`, for which the cytotoxicity is 1.7%.

Take `Clc1ccc(-n2ncc3c(NCc4ccco4)ncnc32)cc1`: the cytotoxicity was 17.4%.

Regarding `C=CCn1c(SCC(=O)O)nnc1-c1cccc(Cl)c1`, the cytotoxicity is 5.9%.

For the compound `Cc1[nH]c(=O)[nH]c(=O)c1S(=O)(=O)N1CCCC(C(=O)NCCc2ccc(Cl)cc2)C1` (centres undefined), the cytotoxicity is -9.4%.

As for `CCCCn1c(=O)[nH]c(=O)c2c1nc(-c1ccc(C#N)cc1)n2C1CCCC1`, the cytotoxicity was -7%.

With `Cc1c(C(=O)Nn2cnnc2)oc2ccccc12`, the cytotoxicity was -26.6%.

For `Cc1nn(C)c(C)c1S(=O)(=O)N1CCCC(C(=O)NCC2COc3ccccc3O2)C1` (centres undefined), the cytotoxicity was -4%.

For `O=C(NC1CCCCC1)c1ccc(S(=O)(=O)NCc2ccco2)cc1`, the cytotoxicity is -1.9%.

Turning to `COc1ccc(OCC(=O)N(C)Cc2ccccc2)cc1`, the cytotoxicity is -16.7%.

Regarding `O=C(NCCN1CCc2ccccc2C1)Nc1ccc(F)cc1`, the cytotoxicity is -10.7%.

Take `COc1ccc(CNC(=O)C(C#N)c2nc3ccccc3nc2N2CCN(C)CC2)cc1` (centres undefined): the cytotoxicity was 72% (active).

Regarding `CCOc1cc2[nH]c(=O)n(CCC(=O)N3CCN(c4ccccc4OC)CC3)c(=O)c2cc1OCC`, the cytotoxicity is -8.1%.

On to `O=C(CSc1nc2ccccc2c(=O)n1Cc1ccco1)NCc1ccco1`, for which the cytotoxicity is -1.8%.

With `CC1CC(=O)N(CC(=O)N2CCCC2)c2ccccc2S1` (centres undefined), the cytotoxicity was -19.6%.

Turning to `COC(=O)c1ccccc1Nc1ccccc1`, the cytotoxicity was -2.7%.

For the compound `CCCSC1=N/C(=C\C=C\c2ccco2)C(=O)S1`, the cytotoxicity is 61.6% (active).

With `CCOC(=O)c1ccc(NC(=O)CCc2nc(-c3ccc(Cl)cc3)no2)cc1`, the cytotoxicity was -3.7%.

Take `O=C(NCC1(N2CCOCC2)CCCCC1)c1ccc(Cl)c(S(=O)(=O)NCc2ccco2)c1`: the cytotoxicity was -1.6%.

Regarding `O=C(O)c1ccc(NS(=O)(=O)c2ccc3c(c2)OCCO3)cc1`, the cytotoxicity is 0.3%.

Consider `Cc1ccc2[nH]c3c(c2c1)CN(C(=O)CN1CCN(c2ccccc2)CC1)CC3`, for which the cytotoxicity was 26.1%.

On to `CC/C(=N\O)c1ccc(OC)c(OC)c1`, for which the cytotoxicity is -4.4%.

Take `CCOc1ccc(N2C(=O)CC(SC(=NC)Nc3cccc(F)c3)C2=O)cc1` (centres undefined): the cytotoxicity is -18.7%.

For the compound `COc1ccc(C(CC(=O)O)NC(=O)COc2ccccc2)cc1OC` (centres undefined), the cytotoxicity was -11.8%.

`COc1ccc(C2=NOC(C(=O)NCc3ccccc3)C2)cc1` (centres undefined): the cytotoxicity was 54.5% (active).

With `O=C(Nc1cc(Cl)ccc1O)c1cc2n(n1)C(C(F)(F)F)CC(c1ccc3c(c1)OCO3)N2` (centres undefined), the cytotoxicity is -8.7%.

Regarding `CCOC(=O)Cc1cc(=O)n(-c2nc3ccccc3s2)[nH]1`, the cytotoxicity was 75.9% (active).

Turning to `Cc1nc2ccccc2c(=O)n1NC(=O)c1ccc(F)cc1Cl`, the cytotoxicity was -0.2%.

For `O=C1CC(N2CCN(C3CC(=O)N(CCc4ccccc4)C3=O)CC2)C(=O)N1CCc1ccccc1` (centres undefined), the cytotoxicity is -9.9%.

Consider `CCc1cc(-c2[nH]ncc2-c2ccc3c(c2)OCO3)c(O)cc1O`, for which the cytotoxicity is 46.1%.

For the compound `COc1ccc(OC)c(S(=O)(=O)N(C)CC(=O)Nc2ccc3c(c2)OCCO3)c1`, the cytotoxicity is -1.4%.

Turning to `COc1ccccc1OCC(O)Cn1c(Br)nc2c1c(=O)[nH]c(=O)n2C` (centres undefined), the cytotoxicity was 2.9%.

`COc1cc2cc3c(N)c(C(=O)NCc4ccco4)sc3nc2cc1OC`: the cytotoxicity is 31.5%.

For `O=C(c1ccc(Cn2cc(Br)cn2)cc1)N1CCN(c2ccccc2)CC1`, the cytotoxicity was 53.1% (active).

`Cc1ccccc1OCc1nc(-c2ccc(-n3cccc3)cc2)no1`: the cytotoxicity was 62.3% (active).

As for `O=C(NCc1ccco1)C1CN(S(=O)(=O)c2ccccc2)CCN1S(=O)(=O)c1ccccc1` (centres undefined), the cytotoxicity was -23.1%.

Turning to `CN(c1ccc(C(=O)NCc2ccco2)cc1)S(C)(=O)=O`, the cytotoxicity was 0.7%.

Consider `O=C(NCCc1c[nH]c2ccccc12)c1ccc(S(=O)(=O)NCc2ccco2)cc1`, for which the cytotoxicity was 51.9% (active).

For the compound `c1ccc(-c2nc(-n3ccnc3)nc(-n3ccnc3)n2)cc1`, the cytotoxicity is 20.1%.

As to `O=c1oc2ccccc2n1CSc1nc2ccccc2s1`, the cytotoxicity is -4%.

Turning to `CCOC(=O)c1ccc(N2CC(O)=C(c3nc4ccccc4c(=O)[nH]3)C2=N)cc1`, the cytotoxicity is 38.3%.

With `COc1ccc(N(CC(=O)Nc2cc(C)ccc2OC)S(=O)(=O)c2c(C)noc2C)cc1`, the cytotoxicity was 11.2%.

For the compound `COC(=O)c1ccc2c(c1)N(Cc1nc(-c3cccc(Cl)c3)oc1C)C(=O)C1CCCN21` (centres undefined), the cytotoxicity was 40.7%.

Consider `O=C(CCC1CCCCC1)N1CCN(Cc2ccc3c(c2)OCO3)CC1`, for which the cytotoxicity was -7.9%.

Turning to `CCOC(=O)c1[nH]c(C)c(C(=O)N2CCc3ccccc32)c1C`, the cytotoxicity was 58.8% (active).

As for `CCN(CC)C(=O)CSc1ncnc2c1nnn2-c1ccc(OC)cc1`, the cytotoxicity was -17.1%.

In the case of `CCOc1ccccc1CNC(=O)C1CCN(c2nc3ccccc3o2)CC1`, the cytotoxicity was -9.3%.

For `CCCC(=O)Nc1nnc(-c2ccc(Cl)s2)o1`, the cytotoxicity was 1.2%.

In the case of `Clc1cc(Cl)c2nc(N3CCCCC3)sc2c1`, the cytotoxicity was -1.2%.

As to `Cc1cccc(N2C(=O)SC(N(C)c3ccccc3)C2=O)c1` (centres undefined), the cytotoxicity is -8.6%.

On to `Cc1cccc(Nc2ccccc2)c1`, for which the cytotoxicity was -12.8%.

As to `COc1ccc(CN(C2CCCC2)S(=O)(=O)c2ccc(-n3cnnn3)cc2)cc1OC`, the cytotoxicity was -39.1%.

Regarding `CC(C)c1nc2sc3c(NCc4ccco4)ncnc3c2c2c1COC(C)(C)C2`, the cytotoxicity is -10.3%.

As for `CC(=O)c1cc(-c2ccccc2)n(CCC(=O)NCc2cccs2)c1C`, the cytotoxicity is -24%.

Consider `N#Cc1nc(-c2ccc(OCc3ccc(Cl)cc3)cc2)oc1NCCCn1ccnc1`, for which the cytotoxicity is -0.4%.

Consider `COc1ccc(NC(=O)N2CCCC(c3nc(-c4ccc(C(C)C)cc4)no3)C2)cc1` (centres undefined), for which the cytotoxicity was 56.3% (active).

Consider `Cc1ccc(NC(=O)c2ccco2)cc1NC(=O)CSc1nnc(-c2cccs2)n1C`, for which the cytotoxicity is -3.6%.
